Data: PubChem BioAssay AID651650 (Sanford-Burnham Center for Chemical Genomics, 2012)

What follows are compounds tested against Neuropilin-1 (Homo sapiens) (UniProt O14786) (assay: blockers of CendR peptide binding to NRP-1 – biochemical, FP and AlphaScreen panel, dose response (AID 651650)). Conditions: NRP-1 b1b2 / RPARPAR peptide binding, FP or AlphaScreen; run 1, at 100 µM (top of the series).
Chain of Neuropilin-1 (Homo sapiens) (O14786 whole entry, looked up): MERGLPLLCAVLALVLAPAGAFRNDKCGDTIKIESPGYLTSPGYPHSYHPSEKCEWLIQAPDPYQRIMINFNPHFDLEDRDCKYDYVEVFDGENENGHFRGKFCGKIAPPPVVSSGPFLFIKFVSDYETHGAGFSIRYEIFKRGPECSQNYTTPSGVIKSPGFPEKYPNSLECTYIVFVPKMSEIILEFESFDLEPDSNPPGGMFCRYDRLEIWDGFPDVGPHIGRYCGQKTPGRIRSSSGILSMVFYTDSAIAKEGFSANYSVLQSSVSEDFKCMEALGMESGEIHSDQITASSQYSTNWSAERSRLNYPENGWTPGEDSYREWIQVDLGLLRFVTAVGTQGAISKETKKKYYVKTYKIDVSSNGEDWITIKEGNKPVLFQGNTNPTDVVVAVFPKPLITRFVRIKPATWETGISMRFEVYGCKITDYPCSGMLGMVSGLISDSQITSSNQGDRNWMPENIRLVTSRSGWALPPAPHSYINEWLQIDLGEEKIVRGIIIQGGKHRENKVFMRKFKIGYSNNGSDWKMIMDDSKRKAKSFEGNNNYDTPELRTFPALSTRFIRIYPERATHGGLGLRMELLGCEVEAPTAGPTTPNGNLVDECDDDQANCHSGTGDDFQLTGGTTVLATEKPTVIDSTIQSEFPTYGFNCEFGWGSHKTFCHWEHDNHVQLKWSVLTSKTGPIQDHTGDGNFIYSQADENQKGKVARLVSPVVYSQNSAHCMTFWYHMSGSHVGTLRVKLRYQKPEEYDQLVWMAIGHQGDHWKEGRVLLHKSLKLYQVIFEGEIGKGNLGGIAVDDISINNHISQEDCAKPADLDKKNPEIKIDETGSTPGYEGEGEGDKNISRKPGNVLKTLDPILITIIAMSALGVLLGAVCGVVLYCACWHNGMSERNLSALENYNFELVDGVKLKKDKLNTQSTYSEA
With `Cc1ccc(Cn2c(C(C)Nc3nc(-c4ccc(Cl)c([N+](=O)[O-])c4)cs3)nc3cc(C(F)(F)F)ccc32)cc1` (stereo not given) the inhibition was 41.6%. `Cc1[nH]n(-c2ccccc2)c(=S)c1C=Nc1cccc([N+](=O)[O-])c1` showed an inhibition of 14.4%. With `Cc1cccc(CN2CCN(C3CN(Cc4cn(Cc5cccc(Cl)c5)nn4)S(=O)(=O)C3)CC2)c1` (stereo not given) the inhibition was 33.2%. `COc1ccc(-c2noc(CN(C(=O)c3ccc4c(c3)OCO4)C(C)C)n2)cc1` gave an inhibition of 27.6%. Compound `Cc1ccc(NC=C(S(=O)(=O)c2ccccc2)S(=O)(=O)c2ccccc2)cc1` has an inhibition of -22.8%. For `O=c1[nH]c(Nc2ccccn2)cc2ccccc12`, the inhibition was 81.1%. Work on `CN(C)/N=C/c1ccc(Sc2ccc([N+](=O)[O-])cc2[N+](=O)[O-])o1` yielded an inhibition of 55.1%. For `COc1cccc(OCC(=O)NNC(=S)Nc2ccc(Cl)cc2Cl)c1`, the inhibition was 27.2%. Compound `CCC1=C(OC(=O)N(CC)CC)N2C(=O)OC(=NCC(=O)OC)[C@]2(C)[C@H]2C1=CC[C@H]1C(=O)N(CC)C(=O)[C@H]12` has an inhibition of 11.6%. `COC/C=C/C1=CC2=CC(=O)C(C)(OC(=O)c3cnc4ccccc4n3)C(=O)C2=CN1Cc1ccc(OC)cc1` (stereo not given) showed an inhibition of 66.7%. With `OCC[C@H]1C[C@H](O)[C@@H](O)[C@]2(CCCCO2)O1` the inhibition was -5.29%. Compound `CCCNC(=S)Nc1cccc(C(F)(F)F)c1` has an inhibition of -8.06%. Work on `CCOC(=O)/C=C/COc1ccccc1[N+](=O)[O-]` yielded an inhibition of 29.2%. With `CCN(CCCNC(=O)CNC(=O)c1nn(-c2ccc(OC)cc2OC)c(=O)c2ccccc12)c1cccc(C)c1` the inhibition was 24.3%. Compound `CC(C(=O)N1CCN(c2ccc(Cl)cc2)CC1)c1ncc(C(F)(F)F)cc1Cl` (stereo not given) has an inhibition of -2.5%.
